# Starred links: 1 amine or outer side, 2 acyl side, 3 side chain; linkers in the order of their positions; H or OH if unused. Positions of bridges follow the written chain, without caps; N, C: chain ends. Non-standard residues stand in square brackets, D forms with d. Residues, ends and D or L forms follow the SMILES beside them. Chains are numbered I, II in the order given. ξ: configuration not given here. *: point of attachment. Actinocin(9to1) = Cc1c2oc3c(C)ccc(C(=O)[*:1])c3nc-2c(C(=O)[*:2])c(N)c1=O; Octanoyl(6-Me) = CCC(C)CCCCC(=O)*; ξThr(3R) = C[C@@H](O)C(N)C(=O)O; NMeV = CN[CH](C(=O)O)C(C)C; dDab = NCC[C@@H](N)C(=O)O; Dab = NCC[C@H](N)C(=O)O; Sar = CNCC(=O)O
# Assay: qHTS profiling of the MIPE4 collection as inhibitors of Plasmodium falciparum (DD2) proliferation (Rep 2) (AID 743346)
# Details: P. falciparum Dd2 in erythrocytes, SYBR Green DNA, 72 h; at 28.5 µM unless noted
# Text: Plasmodium falciparum is a virulent malarial parasite that kills 1-2 million people worldwide each year. Transmitted by mosquitoes, the sporozoite form of the parasite enters the blood stream to infect hepatocytes, where they become merozoites that infect red blood cells (erythrocytes). Within erythrocytes, merozoites begin a […] cycle of growth and division, after which the parasite is released to infect new red blood cells. Gametocytes, which form within erythrocytes as well, circulate in the bloodstream and are ingested by the mosquito, thereby completing the life cycle. To profile malarial isolates for differential chemical responses and to identify inhibitors of malarial growth, an assay that measures P. falciparum growth and replication within erythrocytes was employed. This assay uses a DNA binding fluorescent dye (SYBR Green) to detect parasite DNA following cell lysis. Because mature erythrocytes lack DNA, only Plasmodium-derived DNA is detected.
# The SYBR Green viability assay was adapted from a method described previously (Plouffe et al., 2008). For screening 3 ul culture medium was dispensed into 1536 well black clear bottom plates (Aurora Biotechnologies) using a Multidrop Combi (Thermo Fisher Scientific Inc.), 23 nL compounds in DMSO were added by a pin tool (Kalypsys), and 5 ul of erythrocytes infected with P. falciparum (0.3% parasitemia, 2.5% hematocrit final concentration) were added. The plates were incubated at 37 C in a humidified incubator in 5% CO2 for 72 h, and 2 ul lysis buffer (20 mM Tris HCl, 10 mM EDTA, 0.16% saponin, 1.6% triton X, 10X SYBR Green I supplied as 10,000X […] by Invitrogen) was added to each well. The plates were mixed for 25 sec with gentle shaking and incubated overnight at room temperature in the dark. The following morning, fluorescence intensity at 485(14) nm excitation and 535(25) nm emission wavelengths was measured on an EnVision (Perkin Elmer) plate reader. Plate reads were normalized relative to the control inhibitor (0.29 uM artemisinin) and vehicle (DMSO) wells present on each plate and then corrected by an algorithm using vehicle-only control plates at the beginning and end of the compound plate stack.
row,Compound,"parasite growth, % of control (lower = inhibition)"
1,O=c1c(O)c(-c2ccc(O)c(O)c2)oc2cc(O)ccc12,14.7%
2,CCCCC(=O)O[C@]1(C(=O)CO)[C@@H](C)C[C@H]2[C@@H]3CCC4=CC(=O)C=C[C@]4(C)[C@@]3(F)[C@@H](O)C[C@@]21C,54.9%
3,N#CNC(=NCCCCCCOc1ccc(Cl)cc1)Nc1ccncc1,28%
4,CCN1CCN(C(=O)N[C@H](C(=O)N[C@@H]2C(=O)N3C(C(=O)O)=C(CSc4nnnn4C)CS[C@@H]23)c2ccc(O)cc2)C(=O)C1=O,57.9% [at 9.64 µM]
5,CC(C)N1[N]C(=C2C=c3cc(O)ccc3=N2)c2c(N)ncnc21,10.7%
6,Cn1c(Nc2ccc(C(F)(F)F)cc2)nc2cc(Oc3ccnc(-c4ncc(C(F)(F)F)[nH]4)c3)ccc21,19.4%
7,CC(C)n1cnc2c(NCCc3ccc(O)cc3)nc(-c3csc4ccccc34)nc21,13.2%
8,OCCNC1CCCc2c1[nH]c1ccc(-c3ccccc3)cc21 (stereo not given),13.3%
9,N=c1ccn2c(n1)O[C@H]1[C@@H](O)[C@@H](CO)O[C@H]12,83.2%
10,CCC(C)CCCCC(=O)N[C@@H](CCN)C(=O)NC(C(=O)N[C@H](CCN)C(=O)N[C@@H]1CCNC(=O)C([C@@H](C)O)NC(=O)[C@@H](CCN)NC(=O)[C@@H](CCN)NC(=O)[C@@H](CC(C)C)NC(=O)[C@H](Cc2ccccc2)NC(=O)[C@H](CCN)NC1=O)[C@@H](C)O (stereo partly drawn) ({Octanoyl(6-Me)}-[Dab][ξThr(3R)][dDab][dDab][Dab]F[dL][dDab][dDab][ξThr(3R)]; lactam 4-C),83.7%
11,O=C(O)[C@H](CC(=O)N1C[C@@H]2CCCC[C@H]2C1)Cc1ccccc1,69.7%
12,O=C(O)CCCCC(CCSCc1ccccc1)SCc1ccccc1 (stereo not given),61.5%
13,CC(=O)NCC(=O)N1[C@H]2CC[C@H]1c1cc(Nc3ncc(C(F)(F)F)c(NC4CCC4)n3)ccc12,12.7%
14,CC(C)(O)[C@H]1CC[C@@](C)([C@H]2[C@@H](O)C[C@@]3(C)[C@@H]4C[C@H](O[C@@H]5O[C@H](CO)[C@@H](O)[C@H](O)[C@@H]5O)[C@H]5C(C)(C)[C@@H](O[C@@H]6OC[C@@H](O)[C@H](O)[C@@H]6O)CC[C@@]56C[C@@]46CC[C@]23C)O1,89.1%
15,C#CCC(Cc1cnc2nc(N)nc(N)c2n1)c1ccc(C(=O)N[C@@H](CCC(=O)O)C(=O)O)cc1 (stereo not given in full),9.31%
16,C[C@H](CCC(=O)O)[C@H]1CCC2C3C[C@H](O)[C@@H]4C[C@H](O)CC[C@]4(C)C3CC[C@@]21C (stereo not given in full),88.7%
17,CCc1nc(-c2cccc(C)c2)c(-c2ccnc(NC(=O)c3ccccc3)c2)s1,49.3%
18,CCC(C=C[C@@H]1OC(=O)C=C[C@H]1C)=C[C@H](C)CC=CC(C)=C[C@@H](C)C(=O)[C@@H](C)[C@H](O)[C@@H](C)CC(C)=CC(=O)O,106% [at 1.06 µM]
19,Cc1cnc(NC(=O)Nc2cc(Br)c(C)cc2OC[C@@H]2CNCCO2)cn1,8.58%
20,C=CC(=O)Nc1cc(NC(=O)c2ccc(C)c(NC(=O)c3ccno3)c2)cc(C(F)(F)F)c1,57.2%

row,Compound,"parasite growth, % of control (lower = inhibition)"
1,O=C(c1ccc(F)cc1)N1CCC[C@H](c2nc(-c3ccc(F)cc3)no2)C1,70.9%
2,CC(=O)N[C@@H]1[C@H](O[C@@H]2c3ccc(c(Cl)c3)Oc3cc4cc(c3O[C@H]3O[C@H](CO)[C@@H](O)[C@H](O)[C@H]3NC(=O)CCCCCCCC(C)C)Oc3ccc(cc3Cl)C[C@H]3NC(=O)[C@H](N)c5ccc(O)c(c5)Oc5cc(O)cc(c5)[C@H](NC3=O)C(=O)N[C@H]4C(=O)N[C@H]3C(=O)N[C@@H]2C(=O)N[C@@H](C(=O)O)c2cc(O)cc(O[C@H]4O[C@H](CO)[C@@H](O)[C@H](O)[C@H]4O)c2-c2cc3ccc2O)O[C@H](CO)[C@@H](O)[C@@H]1O,159%
3,Cc1ncc(-c2ccnc(Nc3ccc(S(C)(=O)=O)cc3)n2)n1C(C)C,10.8%
4,CCOC(=O)C1=C(C)NC(=S)NC1c1cccc(O)c1 (stereo not given),85.5%
5,COc1ccc(C(C)=O)c(O)c1,131%
6,COc1cc(C(C)C)c(Oc2cnc(NC(CO)CO)nc2N)cc1I,60.9%
7,C=CC(=O)Nc1ccc2ncnc(Nc3ccc(OCc4cccc(F)c4)c(Cl)c3)c2c1,16.4%
8,CCn1c(=O)c2c(nc(C=Cc3ccc(OC)c(OC)c3)n2C)n(CC)c1=O,34.2%
9,O=C1NC(=O)[C@@H](c2cn3c4c(cccc24)CCC3)[C@H]1c1c[nH]c2ccccc12,86.1%
10,CNC(=O)c1ccc(Nc2cc(Nc3ccccc3S(=O)(=O)C(C)C)c3cc[nH]c3n2)nc1,12.7%
11,CCC(C(=O)O)C1CCC(C)C(C(C)C(O)C(C)C(=O)C(CC)C2OC3(C=CC(O)[C@@]4(CC[C@](C)(C5CC[C@@](O)(CC)C(C)O5)O4)O3)C(C)CC2C)O1 (stereo not given in full),7.13%
12,C[C@H]1C[C@H]2[C@@H]3CCC4=CC(=O)C=C[C@]4(C)[C@@H]3C(=O)C[C@]2(C)[C@@]1(O)C(=O)CO,81.9%
13,"Cc1c2oc3c(C)ccc(C(=O)NC4C(=O)NC(C(C)C)C(=O)N5CCCC5C(=O)N(C)CC(=O)N(C)C(C(C)C)C(=O)OC4C)c3nc-2c(C(=O)NC2C(=O)NC(C(C)C)C(=O)N3CCCC3C(=O)N(C)CC(=O)N(C)C(C(C)C)C(=O)OC2C)c(N)c1=O (stereo not given) (I: TVP[Sar][NMeV] / II: TVP[Sar][NMeV]; ester I:1-I:C, II:1-II:C; linker I:N-II:N via Actinocin(9to1); configuration not given here)",15.2%
14,Cn1cc(C[C@@H](N)C(=O)O)c2ccccc21,107% [at 9.64 µM]
15,c1cc(CN2CCCNCCNCCCNCC2)ccc1CN1CCCNCCNCCCNCC1,74%
16,O=C(NNC(=O)c1ccc(CNS(=O)(=O)c2ccc(F)c(Cl)c2)cc1)c1ccccc1,100%
17,CN[C@H]1[C@@H](O)[C@@H]2O[C@@H]3O[C@H](C)CC(=O)[C@]3(O)O[C@@H]2[C@@H](NC)[C@H]1O,19.2%
18,CC1(C)[C@H](O[C@H]2O[C@H](C(=O)O)[C@@H](O)[C@H](O)[C@H]2O[C@@H]2O[C@H](C(=O)O)[C@@H](O)[C@H](O)[C@H]2O)CC[C@@]2(C)[C@H]1CC[C@]1(C)[C@H]2C(=O)C=C2[C@H]3C[C@@](C)(C(=O)O)CC[C@]3(C)CC[C@]21C,85.7%
19,COc1cc2c(Nc3ccc(Cl)c(Cl)c3F)ncnc2cc1OCC1C[C@@H]2CN(C)C[C@H]2C1,18.3%
20,COc1cc(C(=O)NC2CCN(C)CC2)ccc1Nc1ncc2c(n1)N(C1CCCC1)CCC(=O)N2C(C)C,15.5%

# Source: PubChem BioAssay (NCATS)
